T1: RBFOX1 RRM (Homo sapiens, UniProt Q9NWB1 109-208)
T1 sequence: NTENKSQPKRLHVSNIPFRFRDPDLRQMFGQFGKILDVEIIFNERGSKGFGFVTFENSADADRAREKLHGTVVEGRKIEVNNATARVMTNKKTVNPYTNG

B1: CGUCGAU (DNA:RNA)
RNA: GGGAGACCGGAAUUCAGAUUGUCCCGUCGAUUUAAAUCCCGUCGUAGCCACCA
DNA 1: CAATCTGAATTCCGGTCTCCC
DNA 2: TGGTGGCTACGACGGGATT
B2: AGGUGGG (DNA:RNA)
RNA: B1 RNA with C25A, U27G, C28U, A30G, U31G
DNA 1: CAATCTGAATTCCGGTCTCCC
DNA 2: TGGTGGCTACGACGGGATT
B3: CCUAAUC (DNA:RNA)
RNA: B1 RNA with G26C, C28A, G29A, A30U, U31C
DNA 1: CAATCTGAATTCCGGTCTCCC
DNA 2: TGGTGGCTACGACGGGATT
B4: CCCUUAA (DNA:RNA)
RNA: B1 RNA with G26C, U27C, C28U, G29U, U31A
DNA 1: CAATCTGAATTCCGGTCTCCC
DNA 2: TGGTGGCTACGACGGGATT
B5: AACGCGA (DNA:RNA)
RNA: GGGAGACCGGAAUUCAGAUUGUCCAACGCGAUUAAAUCCCGUCGUAGCCACCA
DNA 1: CAATCTGAATTCCGGTCTCCC
DNA 2: TGGTGGCTACGACGGGATT
B6: UCAGGUU (DNA:RNA)
RNA: B1 RNA with C25U, G26C, U27A, C28G, A30U
DNA 1: CAATCTGAATTCCGGTCTCCC
DNA 2: TGGTGGCTACGACGGGATT
B7: ACUCGCA (DNA:RNA)
RNA: B1 RNA with C25A, G26C, A30C, U31A
DNA 1: CAATCTGAATTCCGGTCTCCC
DNA 2: TGGTGGCTACGACGGGATT
B8: AACAGAA (DNA:RNA)
RNA: B5 RNA with G28A, C29G, G30A
DNA 1: CAATCTGAATTCCGGTCTCCC
DNA 2: TGGTGGCTACGACGGGATT
B9: AAACGGU (DNA:RNA)
RNA: B5 RNA with C27A, G28C, C29G, A31U
DNA 1: CAATCTGAATTCCGGTCTCCC
DNA 2: TGGTGGCTACGACGGGATT
B10: UGAAUGA (DNA:RNA)
RNA: B5 RNA with A25U, A26G, C27A, G28A, C29U
DNA 1: CAATCTGAATTCCGGTCTCCC
DNA 2: TGGTGGCTACGACGGGATT
B11: AGGCUUG (DNA:RNA)
RNA: B1 RNA with C25A, U27G, G29U, A30U, U31G
DNA 1: CAATCTGAATTCCGGTCTCCC
DNA 2: TGGTGGCTACGACGGGATT
B12: GUAUUGC (DNA:RNA)
RNA: B5 RNA with A25G, A26U, C27A, G28U, C29U, A31C
DNA 1: CAATCTGAATTCCGGTCTCCC
DNA 2: TGGTGGCTACGACGGGATT
B13: UGAUGAA (DNA:RNA)
RNA: B1 RNA with C25U, U27A, C28U, U31A
DNA 1: CAATCTGAATTCCGGTCTCCC
DNA 2: TGGTGGCTACGACGGGATT
B14: GAAAUGC (DNA:RNA)
RNA: B5 RNA with A25G, C27A, G28A, C29U, A31C
DNA 1: CAATCTGAATTCCGGTCTCCC
DNA 2: TGGTGGCTACGACGGGATT
B15: AGGAGGC (DNA:RNA)
RNA: B5 RNA with A26G, C27G, G28A, C29G, A31C
DNA 1: CAATCTGAATTCCGGTCTCCC
DNA 2: TGGTGGCTACGACGGGATT
B16: CUGAUGA (DNA:RNA)
RNA: B5 RNA with A25C, A26U, C27G, G28A, C29U
DNA 1: CAATCTGAATTCCGGTCTCCC
DNA 2: TGGTGGCTACGACGGGATT
B17: GUAAUGC (DNA:RNA)
RNA: B5 RNA with A25G, A26U, C27A, G28A, C29U, A31C
DNA 1: CAATCTGAATTCCGGTCTCCC
DNA 2: TGGTGGCTACGACGGGATT
B18: CCGUUGC (DNA:RNA)
RNA: B5 RNA with A25C, A26C, C27G, G28U, C29U, A31C
DNA 1: CAATCTGAATTCCGGTCTCCC
DNA 2: TGGTGGCTACGACGGGATT
B19: GGAUUGC (DNA:RNA)
RNA: B5 RNA with A25G, A26G, C27A, G28U, C29U, A31C
DNA 1: CAATCTGAATTCCGGTCTCCC
DNA 2: TGGTGGCTACGACGGGATT
B20: ACCAGGC (DNA:RNA)
RNA: B5 RNA with A26C, G28A, C29G, A31C
DNA 1: CAATCTGAATTCCGGTCTCCC
DNA 2: TGGTGGCTACGACGGGATT
B21: GGAAUGC (DNA:RNA)
RNA: B5 RNA with A25G, A26G, C27A, G28A, C29U, A31C
DNA 1: CAATCTGAATTCCGGTCTCCC
DNA 2: TGGTGGCTACGACGGGATT
B22: CCAAGUA (DNA:RNA)
RNA: B1 RNA with G26C, U27A, C28A, A30U, U31A
DNA 1: CAATCTGAATTCCGGTCTCCC
DNA 2: TGGTGGCTACGACGGGATT
B23: UGACUAA (DNA:RNA)
RNA: B1 RNA with C25U, U27A, G29U, U31A
DNA 1: CAATCTGAATTCCGGTCTCCC
DNA 2: TGGTGGCTACGACGGGATT
B24: AGAUAAC (DNA:RNA)
RNA: B1 RNA with C25A, U27A, C28U, G29A, U31C
DNA 1: CAATCTGAATTCCGGTCTCCC
DNA 2: TGGTGGCTACGACGGGATT
B25: CCAGGCC (DNA:RNA)
RNA: B1 RNA with G26C, U27A, C28G, A30C, U31C
DNA 1: CAATCTGAATTCCGGTCTCCC
DNA 2: TGGTGGCTACGACGGGATT
B26: CUGUCUG (DNA:RNA)
RNA: B5 RNA with A25C, A26U, C27G, G28U, G30U, A31G
DNA 1: CAATCTGAATTCCGGTCTCCC
DNA 2: TGGTGGCTACGACGGGATT
B27: GGAUACC (DNA:RNA)
RNA: B1 RNA with C25G, U27A, C28U, G29A, A30C, U31C
DNA 1: CAATCTGAATTCCGGTCTCCC
DNA 2: TGGTGGCTACGACGGGATT
B28: CGGAUGC (DNA:RNA)
RNA: B1 RNA with U27G, C28A, G29U, A30G, U31C
DNA 1: CAATCTGAATTCCGGTCTCCC
DNA 2: TGGTGGCTACGACGGGATT
B29: UGAAUGC (DNA:RNA)
RNA: B5 RNA with A25U, A26G, C27A, G28A, C29U, A31C
DNA 1: CAATCTGAATTCCGGTCTCCC
DNA 2: TGGTGGCTACGACGGGATT
B30: CGGCUUG (DNA:RNA)
RNA: B1 RNA with U27G, G29U, A30U, U31G
DNA 1: CAATCTGAATTCCGGTCTCCC
DNA 2: TGGTGGCTACGACGGGATT
B31: GUCUUGC (DNA:RNA)
RNA: B5 RNA with A25G, A26U, G28U, C29U, A31C
DNA 1: CAATCTGAATTCCGGTCTCCC
DNA 2: TGGTGGCTACGACGGGATT
B32: GUCCGGC (DNA:RNA)
RNA: B5 RNA with A25G, A26U, G28C, C29G, A31C
DNA 1: CAATCTGAATTCCGGTCTCCC
DNA 2: TGGTGGCTACGACGGGATT
B33: UGAAUUG (DNA:RNA)
RNA: B1 RNA with C25U, U27A, C28A, G29U, A30U, U31G
DNA 1: CAATCTGAATTCCGGTCTCCC
DNA 2: TGGTGGCTACGACGGGATT
B34: GGGAUGC (DNA:RNA)
RNA: B5 RNA with A25G, A26G, C27G, G28A, C29U, A31C
DNA 1: CAATCTGAATTCCGGTCTCCC
DNA 2: TGGTGGCTACGACGGGATT
B35: UAAAUGC (DNA:RNA)
RNA: B5 RNA with A25U, C27A, G28A, C29U, A31C
DNA 1: CAATCTGAATTCCGGTCTCCC
DNA 2: TGGTGGCTACGACGGGATT
B36: CCCCGGC (DNA:RNA)
RNA: B1 RNA with G26C, U27C, A30G, U31C
DNA 1: CAATCTGAATTCCGGTCTCCC
DNA 2: TGGTGGCTACGACGGGATT
B37: GGCUUGC (DNA:RNA)
RNA: B5 RNA with A25G, A26G, G28U, C29U, A31C
DNA 1: CAATCTGAATTCCGGTCTCCC
DNA 2: TGGTGGCTACGACGGGATT
B38: CACCGGC (DNA:RNA)
RNA: B5 RNA with A25C, G28C, C29G, A31C
DNA 1: CAATCTGAATTCCGGTCTCCC
DNA 2: TGGTGGCTACGACGGGATT
B39: GGAUGCU (DNA:RNA)
RNA: B1 RNA with C25G, U27A, C28U, A30C
DNA 1: CAATCTGAATTCCGGTCTCCC
DNA 2: TGGTGGCTACGACGGGATT

Positions count from the first letter of the chain named. Over roughly 16,000 sequences, “ka relative to ugcaugu” has its median near 0.0091; the highest 2% begin near 0.032. For the sample, the highest values were picked, then their nearest neighbours and some sequences at random.

This experiment addresses T1, RBFOX1 RRM. The experiment is described as follows: EMSA; HiTS-Eq, 1 nM pool, 10 min; buffer printed only for the single-RNA assays: 10 mM Tris pH 7.5, 150 mM NaCl, 3.4 mM EDTA, 0.001% NP-40, 30 C. Conditions: tags: His6 N-terminal (pET28a); label: 5' 32P. The procedure, abridged:
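Purified wild-type or mutant RbFox RRM at increasing concentrations was equilibrated with 1 nM of 5′-radiolabelled RNA carrying 7 randomized nucleotides for 10 min in 50 µL. Unbound RNA was separated by 8% native PAGE and sequenced. Relative association constants came from read-count changes of each RNA species compared with the control reaction, normalised to the cognate motif.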
As for B1, the binding signal is 0.00831 KA relative to UGCAUGU.

Consider B2, for which the binding signal is 0.0126 KA relative to UGCAUGU. With B3, the binding signal was 0.00151 KA relative to UGCAUGU. With B4 the figure was 0.00271 KA relative to UGCAUGU; with B5, 0.00453 KA relative to UGCAUGU; with B6, 0.0129 KA relative to UGCAUGU. Consider B7, for which the binding signal is 0.0123 KA relative to UGCAUGU. With B8 the figure was 0.00258 KA relative to UGCAUGU; with B9, 0.0059 KA relative to UGCAUGU; with B10, 0.0319 KA relative to UGCAUGU. With B11 the figure was 0.0346 KA relative to UGCAUGU. With B12 the figure was 0.0151 KA relative to UGCAUGU; with B13, 0.0191 KA relative to UGCAUGU; with B14, 0.0136 KA relative to UGCAUGU. On to B15, for which the binding signal was 0.0129 KA relative to UGCAUGU.

With B16, the binding signal was 0.0162 KA relative to UGCAUGU.

Regarding B17, the binding signal is 0.0131 KA relative to UGCAUGU.

B18: the binding signal was 0.0124 KA relative to UGCAUGU. With B19 the figure was 0.0376 KA relative to UGCAUGU.

For B20, the binding signal is 0.00626 KA relative to UGCAUGU. On to B21, for which the binding signal was 0.0946 KA relative to UGCAUGU. Next, B22: 0.00123 KA relative to UGCAUGU. Next, B23: 0.00904 KA relative to UGCAUGU. Next, B24: 0.00125 KA relative to UGCAUGU; B25: 0.0113 KA relative to UGCAUGU. Regarding B26, the binding signal is 0.0306 KA relative to UGCAUGU.

With B27, the binding signal is 0.00541 KA relative to UGCAUGU. With B28 the figure was 0.0275 KA relative to UGCAUGU; with B29, 0.0399 KA relative to UGCAUGU; with B30, 0.0325 KA relative to UGCAUGU.

As for B31, the binding signal was 0.0291 KA relative to UGCAUGU. As to B32, the binding signal was 0.00575 KA relative to UGCAUGU. With B33 the figure was 0.0261 KA relative to UGCAUGU; with B34, 0.0515 KA relative to UGCAUGU; with B35, 0.00992 KA relative to UGCAUGU. Turning to B36, the binding signal was 0.00228 KA relative to UGCAUGU. With B37 the figure was 0.0328 KA relative to UGCAUGU; with B38, 0.00645 KA relative to UGCAUGU; with B39, 0.0261 KA relative to UGCAUGU.
